Eight molecules from PubChem BioAssay (EPA / NIEHS) can be followed below.

Experiment [1] in a line: ATG_TAL_CIS: Attagene CIS-FACTORIAL HepG2 Assay for human TAL Basal Promoter (AID 2282966; active = hit-call score of the fitted dose curve at least 0.9, where 1 is the maximum; inactive = score below 0.9;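 also: background control endpoint measuring basal TAL promoter reporter mRNA not a specific factor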). As to conditions: HepG2 Attagene cis-factorial TAL promoter reporter; actives raise or lower the signal. Summed up:
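Steps: transfect HepG2 with multiple reporter transcription units; dose 24 h; isolate RNA, reverse-transcribe, PCR-amplify, label with 6-FAM, digest with HpaI; resolve by capillary electrophoresis. Bidirectional fitting against DMSO baseline.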

The nature of experiment [2]: ATG_VDRE_CIS: Attagene CIS-FACTORIAL HepG2 Assay for human Vitamin D Receptor Element (VDRE) (AID 2282968; active = hit-call score of the fitted dose curve at least 0.9, where 1 is the maximum; inactive = score below 0.9). As to conditions: HepG2 VDRE cis-reporter transcription, actives raise or lower the signal. Summed up: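 Cell-based multiplexed reporter format in human liver HepG2 cells, 24 h post-dose. Fluorescence from capillary electrophoresis of reporter cDNA gives the signal, with DMSO as negative control and baseline.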

Experiment [3] concerns the target X-box-binding protein 1 (Homo sapiens) (UniProt P17861). Description: ATG_Xbp1_CIS: Attagene CIS-FACTORIAL HepG2 Assay for human X-box Binding Protein 1 (XBP1) (AID 2282972; active = hit-call score of the fitted dose curve at least 0.9, where 1 is the maximum; inactive = score below 0.9). As to conditions: HepG2 XBP1 cis-element reporter, Attagene multiplex; actives raise or lower the signal. Summed up: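 HepG2 cells transiently transfected with cis-regulated multiple reporter transcription units; endogenous transcription factor activity measured 24 hours after chemical dosing. Reporter mRNA quantified by RT-PCR, 6-FAM primer extension, HpaI digestion and capillary electrophoresis; bidirectional fitting versus DMSO.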

Experiment [4] can be described thus: ATG_M_19_TRANS: Attagene TRANS-FACTORIAL HepG2 Assay for M19 Transcription Factor (Internal Marker) (AID 2282974). As to conditions: HepG2 Attagene TRANS-FACTORIAL M19 internal marker reporter. Summed up: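 24 h chemical exposure of transiently transfected HepG2 (MRTU library). RNA → oligo(dT) RT → PCR → 6-FAM labelling → HpaI cut → CE fluorescence. Positive-direction fit vs DMSO baseline; background internal-marker readout.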

Experiment [5] can be described thus: ATG_GAL4_TRANS: Attagene TRANS-FACTORIAL HepG2 Assay for GAL4 (Internal Marker) (AID 2282976). As to conditions: HepG2 Attagene TRANS GAL4 internal marker reporter. Summed up:
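Liver HepG2 line bearing multiplexed GAL4-UAS reporter constructs; 24 h chemical treatment. Transcripts were quantified as fluorescent fragments on capillary electrophoresis after RT-PCR and HpaI cut, with activity fitted upward from DMSO.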

For experiment [6], the target named is Glucocorticoid receptor (Homo sapiens) (UniProt P04150). Briefly: ATG_GR_TRANS: Attagene TRANS-FACTORIAL HepG2 Assay for human Glucocorticoid Receptor (GR) (AID 2282978).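 Also: activators score as hits since higher reporter transcript over DMSO is fitted.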 As to conditions: HepG2 Attagene TRANS GR reporter, mRNA transcription. Summed up: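 Transient MRTU transfection of HepG2 (GAL4-UAS reporters, exogenous NR-GAL4 chimeras), 24 h dosing. Readout: reporter transcript via RT-PCR + capillary electrophoresis fluorescence. Positive direction vs DMSO baseline.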

In experiment [7] the target is Hepatocyte nuclear factor 4-alpha (Homo sapiens) (UniProt P41235). Description: ATG_HNF4a_TRANS: Attagene TRANS-FACTORIAL HepG2 Assay for human Hepatocyte Nuclear Factor 4 alpha (HNF4a) (AID 2282982). As to conditions: HepG2 HNF4a transactivation reporter, mRNA readout. Summed up: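 Gain-of-signal mRNA induction, relative to DMSO vehicle, was read after 24 h compound treatment of HepG2 cells bearing transfected GAL4-UAS reporters. Detection used RT-PCR, 6-FAM primer extension and capillary electrophoresis.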

The nature of experiment [8]: ATG_M_06_TRANS: Attagene TRANS-FACTORIAL HepG2 Assay for M06 Transcription Factor (Internal Marker) (AID 2282983). As to conditions: HepG2 Attagene TRANS M06 internal marker reporter. Summed up:
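Internal-marker background readout from a multiplexed TRANS reporter system in HepG2; 24 h dosing; mRNA induction quantified by RT-PCR plus capillary electrophoresis fluorescence; DMSO as negative control and baseline.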

Experiment [9] concerns the target Nuclear receptor subfamily 4 group A member 2 (Homo sapiens) (UniProt P43354). Description: ATG_NURR1_TRANS: Attagene TRANS-FACTORIAL HepG2 Assay for human Nuclear Receptor Related Protein 1 (NURR1) (AID 2282985). As to conditions: HepG2 Attagene TRANS reporter, mRNA readout. Summed up:
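HepG2 / transient MRTU transfection / 24 h compound exposure / RT-PCR + CE fluorescence of reporter mRNA / gain-of-signal vs DMSO.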

Experiment [10] has as its target Transcriptional activator Myb (Homo sapiens) (UniProt P10242). Briefly: ATG_Myb_CIS: Attagene CIS-FACTORIAL HepG2 Assay for human Myeloblastosis (Myb) Proto-Oncogene Transcription Factor (AID 2282986; active = hit-call score of the fitted dose curve at least 0.9, where 1 is the maximum; inactive = score below 0.9). As to conditions: HepG2 Attagene CIS-FACTORIAL Myb reporter transcription; actives raise or lower the signal. Summed up: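 HepG2, transient MRTU transfection (cis-element promoters, endogenous TF activity), 24 h compound exposure. Readout: reporter mRNA via RT-PCR, 6-FAM labeling, HpaI digest, capillary electrophoresis. Gain/loss fit vs DMSO.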

For experiment [11], the target named is Nuclear respiratory factor 1 (Homo sapiens) (UniProt Q16656). Description: ATG_NRF1_CIS: Attagene CIS-FACTORIAL HepG2 Assay for human Nuclear Respiratory Factor 1 (NRF1) Orphan Gene (AID 2282987; active = hit-call score of the fitted dose curve at least 0.9, where 1 is the maximum; inactive = score below 0.9). As to conditions: HepG2 NRF1 cis-element reporter, Attagene multiplex; actives raise or lower the signal. Summed up:
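Endogenous NRF1-driven reporter transcription measured in transiently transfected human HepG2 liver cells. Readout: reporter mRNA by RT-PCR and capillary electrophoresis with fluorescence detection, 24 h post-dosing. Gain or loss of signal fitted relative to DMSO baseline.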

Experiment [12] in a line: ATG_NFI_CIS: Attagene CIS-FACTORIAL HepG2 Assay for human Nuclear Factor I (NFI) (AID 2282989; active = hit-call score of the fitted dose curve at least 0.9, where 1 is the maximum; inactive = score below 0.9). As to conditions: HepG2 cis-regulatory reporter, NFI response element transcription; actives raise or lower the signal. Summed up:
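Multiplexed cis-reporter system in human HepG2 cells reports native TF activity as reporter mRNA induction 24 h post-dose. Fragments labelled with 6-FAM, HpaI-digested and resolved by capillary electrophoresis; activity fitted both directions versus DMSO.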

In experiment [13] the target is Estrogen-related receptor gamma (Homo sapiens) (UniProt P62508). Description: ATG_ERRg_TRANS: Attagene TRANS-FACTORIAL HepG2 Assay for human Estrogen-Related Receptor gamma (ERRg) (AID 2282977).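 Also: hits increase reporter signal over DMSO so potencies reflect activators.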 As to conditions: HepG2 Attagene TRANS reporter, ERRg transactivation. Summed up: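 HepG2 cells transiently transfected with multiplexed GAL4-UAS reporter units and chimeric NR-Gal4 constructs were exposed to test chemicals for 24 h. Reporter mRNA was measured by RT-PCR, 6-FAM primer extension, HpaI digestion and capillary electrophoresis; gain-of-signal versus DMSO.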

The nature of experiment [14]: ATG_M_32_TRANS: Attagene TRANS-FACTORIAL HepG2 Assay for M32 Transcription Factor (Internal Marker) (AID 2282984).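 Also: transcript level of a background control reporter unit measured by RT-PCR and capillary electrophoresis.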 As to conditions: HepG2 Attagene TRANS M32 internal marker reporter. Summed up: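 Capillary electrophoresis of 6-FAM-labelled reporter fragments gives the signal; data fitted for gain over DMSO negative control. Source: HepG2 cells bearing transient multiple reporter transcription units, 24 h exposure.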

Experiment [15] concerns the target Nuclear receptor subfamily 1 group I member 3 (Homo sapiens) (UniProt Q14994). Description: ATG_CAR_TRANS: Attagene TRANS-FACTORIAL HepG2 Assay for human Constitutive Androstane Receptor (CAR) (AID 2282969).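 Also: activators raise reporter mRNA above DMSO so AC50 marks induction.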 As to conditions: HepG2 Attagene TRANS-FACTORIAL CAR reporter. Summed up:
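HepG2 cells transiently transfected with GAL4-UAS reporter units; TRANS format reads activity of exogenous chimeric NR-Gal4 protein. After 24 h dosing, reporter mRNA quantified by RT-PCR, 6-FAM labelling and capillary electrophoresis; gain of signal fitted against DMSO.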

Experiment [16] concerns the target Steroid hormone receptor ERR1 (Homo sapiens) (UniProt P11474). Briefly: ATG_ERRa_TRANS: Attagene TRANS-FACTORIAL HepG2 Assay for human Estrogen-Related Receptor alpha (ERRa) (AID 2282971). As to conditions: HepG2 Attagene TRANS reporter, ERRa transactivation. Summed up:
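Signal gain relative to DMSO for an ERRa-Gal4 chimeric receptor, read as reporter mRNA by RT-PCR/capillary electrophoresis. Human HepG2 liver cells, transient multiplex reporter transfection, 24 h chemical exposure.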

The target of experiment [17] is Oxysterols receptor LXR-alpha (Homo sapiens) (UniProt Q13133). Briefly: ATG_LXRa_TRANS: Attagene TRANS-FACTORIAL HepG2 Assay for human Liver X Receptor alpha (LXRa) (AID 2282980). As to conditions: HepG2 Attagene TRANS reporter, LXRa transactivation. Summed up:
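In this multiplexed TRANS system, compounds act on HepG2 cells carrying GAL4-UAS reporter units and a receptor-GAL4 fusion for 24 h. Induced reporter RNA is amplified, fluorescently labelled and sized by capillary electrophoresis, with DMSO as baseline.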

Experiment [18] deals with Bile acid receptor (Homo sapiens) (UniProt Q96RI1). Description: ATG_FXR_TRANS: Attagene TRANS-FACTORIAL HepG2 Assay for Farnesoid X Receptor (FXR) (AID 2282979).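 Also: hits raise reporter mRNA above DMSO so AC50 marks FXR activation.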 As to conditions: HepG2 Attagene TRANS FXR-GAL4 reporter transcription. Summed up: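 After 24 h chemical treatment of transfected HepG2 cells, GAL4-UAS reporter transcripts driven by an exogenous FXR-GAL4 fusion were measured by RT-PCR and capillary electrophoresis. Increases over DMSO were fitted.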

Experiment [19] has as its target Oxysterols receptor LXR-beta (Homo sapiens) (UniProt P55055). Description: ATG_LXRb_TRANS: Attagene TRANS-FACTORIAL HepG2 Assay for human Liver X Receptor beta (LXRb) (AID 2282981). As to conditions: HepG2 Attagene TRANS GAL4-LXRb reporter, mRNA. Summed up:
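Gain-of-signal mRNA reporter endpoint, DMSO as negative control. Transiently transfected HepG2 cells carrying the NR-Gal4 chimera and GAL4-UAS reporter units were treated 24 h; transcripts quantified by RT-PCR and capillary electrophoresis fluorescence.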

Inconclusive results are not listed. Activity calls are given as the source filed them. The calls were made as follows, unless noted: active = hit-call score of the fitted dose curve at least 0.9, where 1 is the maximum; inconclusive = response in the unintended direction; inactive = score below 0.9.

Sequence of Nuclear receptor subfamily 4 group A member 2 (Homo sapiens) (P43354 whole entry, looked up): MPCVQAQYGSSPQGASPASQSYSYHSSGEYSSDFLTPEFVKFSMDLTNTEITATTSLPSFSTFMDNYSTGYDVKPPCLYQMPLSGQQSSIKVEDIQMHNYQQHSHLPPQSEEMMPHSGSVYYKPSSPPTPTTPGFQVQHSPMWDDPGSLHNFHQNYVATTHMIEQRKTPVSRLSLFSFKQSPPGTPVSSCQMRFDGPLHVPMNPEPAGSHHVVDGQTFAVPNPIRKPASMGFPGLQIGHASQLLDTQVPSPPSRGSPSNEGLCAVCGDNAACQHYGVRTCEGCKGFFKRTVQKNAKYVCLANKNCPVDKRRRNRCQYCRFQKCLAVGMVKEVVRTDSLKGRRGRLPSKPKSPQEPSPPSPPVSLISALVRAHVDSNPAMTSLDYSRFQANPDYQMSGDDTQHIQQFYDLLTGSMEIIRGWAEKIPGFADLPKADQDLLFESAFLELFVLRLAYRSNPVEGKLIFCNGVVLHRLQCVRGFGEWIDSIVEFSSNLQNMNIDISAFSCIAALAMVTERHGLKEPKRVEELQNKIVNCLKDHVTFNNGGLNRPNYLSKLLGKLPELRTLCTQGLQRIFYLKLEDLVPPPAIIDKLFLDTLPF
Sequence of Hepatocyte nuclear factor 4-alpha (Homo sapiens) (P41235 whole entry, looked up, the tested form may be a part): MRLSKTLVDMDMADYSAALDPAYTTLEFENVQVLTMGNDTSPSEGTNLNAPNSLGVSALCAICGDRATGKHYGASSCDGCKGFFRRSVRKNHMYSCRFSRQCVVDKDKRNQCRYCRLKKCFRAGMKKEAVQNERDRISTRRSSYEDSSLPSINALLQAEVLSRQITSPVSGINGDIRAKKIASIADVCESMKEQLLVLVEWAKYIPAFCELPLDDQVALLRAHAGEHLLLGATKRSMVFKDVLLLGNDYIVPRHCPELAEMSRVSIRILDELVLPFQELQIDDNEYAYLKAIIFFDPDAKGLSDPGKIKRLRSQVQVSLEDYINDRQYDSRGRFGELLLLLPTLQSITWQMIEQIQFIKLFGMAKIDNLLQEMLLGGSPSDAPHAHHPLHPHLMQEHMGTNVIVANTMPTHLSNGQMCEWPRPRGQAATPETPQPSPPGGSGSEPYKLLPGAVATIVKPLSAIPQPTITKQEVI
Sequence of Transcriptional activator Myb (Homo sapiens) (P10242 whole entry, looked up): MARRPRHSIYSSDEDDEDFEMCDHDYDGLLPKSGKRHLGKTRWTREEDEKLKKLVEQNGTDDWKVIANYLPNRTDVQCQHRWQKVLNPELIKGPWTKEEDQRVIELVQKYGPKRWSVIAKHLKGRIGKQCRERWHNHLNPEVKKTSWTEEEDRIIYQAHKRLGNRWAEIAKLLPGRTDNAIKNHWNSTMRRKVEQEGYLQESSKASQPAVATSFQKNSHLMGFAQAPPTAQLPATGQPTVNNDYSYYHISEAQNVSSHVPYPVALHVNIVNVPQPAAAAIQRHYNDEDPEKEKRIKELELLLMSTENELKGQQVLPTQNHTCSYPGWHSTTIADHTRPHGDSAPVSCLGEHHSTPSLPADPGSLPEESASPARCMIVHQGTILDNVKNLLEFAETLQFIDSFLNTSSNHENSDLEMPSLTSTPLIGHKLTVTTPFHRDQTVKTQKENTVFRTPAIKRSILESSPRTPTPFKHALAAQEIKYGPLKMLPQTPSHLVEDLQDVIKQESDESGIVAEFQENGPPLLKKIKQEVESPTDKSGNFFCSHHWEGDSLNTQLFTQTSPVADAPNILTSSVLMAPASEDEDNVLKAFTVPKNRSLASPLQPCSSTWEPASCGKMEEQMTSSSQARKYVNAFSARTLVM
Sequence of Nuclear respiratory factor 1 (Homo sapiens) (Q16656 whole entry, looked up): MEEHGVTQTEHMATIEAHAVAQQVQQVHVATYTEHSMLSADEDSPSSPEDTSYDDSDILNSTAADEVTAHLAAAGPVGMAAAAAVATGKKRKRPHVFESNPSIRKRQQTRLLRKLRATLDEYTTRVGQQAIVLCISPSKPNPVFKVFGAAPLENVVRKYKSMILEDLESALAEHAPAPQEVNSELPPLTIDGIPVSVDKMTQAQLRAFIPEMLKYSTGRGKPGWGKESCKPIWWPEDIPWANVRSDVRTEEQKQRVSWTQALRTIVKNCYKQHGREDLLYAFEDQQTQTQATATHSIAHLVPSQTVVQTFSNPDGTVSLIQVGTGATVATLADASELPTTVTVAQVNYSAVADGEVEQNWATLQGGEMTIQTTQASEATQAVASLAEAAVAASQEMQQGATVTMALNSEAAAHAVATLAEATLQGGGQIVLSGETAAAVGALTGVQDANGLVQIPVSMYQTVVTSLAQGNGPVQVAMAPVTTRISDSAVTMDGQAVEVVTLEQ
Sequence of X-box-binding protein 1 (Homo sapiens) (P17861 whole entry, looked up): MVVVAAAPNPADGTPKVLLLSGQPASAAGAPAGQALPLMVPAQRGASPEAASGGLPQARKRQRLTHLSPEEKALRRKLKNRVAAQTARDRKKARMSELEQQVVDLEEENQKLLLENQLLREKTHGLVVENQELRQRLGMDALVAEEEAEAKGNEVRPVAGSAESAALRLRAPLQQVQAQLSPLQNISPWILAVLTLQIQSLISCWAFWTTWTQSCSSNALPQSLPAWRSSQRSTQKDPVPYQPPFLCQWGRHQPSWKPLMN
Sequence of Nuclear receptor subfamily 1 group I member 3 (Homo sapiens) (Q14994 whole entry, looked up, the tested form may be a part): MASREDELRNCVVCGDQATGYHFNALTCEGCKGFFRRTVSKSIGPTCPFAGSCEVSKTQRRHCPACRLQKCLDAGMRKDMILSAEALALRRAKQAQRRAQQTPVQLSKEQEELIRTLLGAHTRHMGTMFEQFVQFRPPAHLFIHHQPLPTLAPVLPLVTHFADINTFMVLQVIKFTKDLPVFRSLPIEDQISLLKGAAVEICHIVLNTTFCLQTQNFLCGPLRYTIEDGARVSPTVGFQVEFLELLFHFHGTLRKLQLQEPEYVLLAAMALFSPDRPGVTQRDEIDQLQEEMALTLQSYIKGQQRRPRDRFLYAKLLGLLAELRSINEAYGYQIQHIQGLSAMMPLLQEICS
Sequence of Glucocorticoid receptor (Homo sapiens) (P04150 whole entry, looked up, the tested form may be a part): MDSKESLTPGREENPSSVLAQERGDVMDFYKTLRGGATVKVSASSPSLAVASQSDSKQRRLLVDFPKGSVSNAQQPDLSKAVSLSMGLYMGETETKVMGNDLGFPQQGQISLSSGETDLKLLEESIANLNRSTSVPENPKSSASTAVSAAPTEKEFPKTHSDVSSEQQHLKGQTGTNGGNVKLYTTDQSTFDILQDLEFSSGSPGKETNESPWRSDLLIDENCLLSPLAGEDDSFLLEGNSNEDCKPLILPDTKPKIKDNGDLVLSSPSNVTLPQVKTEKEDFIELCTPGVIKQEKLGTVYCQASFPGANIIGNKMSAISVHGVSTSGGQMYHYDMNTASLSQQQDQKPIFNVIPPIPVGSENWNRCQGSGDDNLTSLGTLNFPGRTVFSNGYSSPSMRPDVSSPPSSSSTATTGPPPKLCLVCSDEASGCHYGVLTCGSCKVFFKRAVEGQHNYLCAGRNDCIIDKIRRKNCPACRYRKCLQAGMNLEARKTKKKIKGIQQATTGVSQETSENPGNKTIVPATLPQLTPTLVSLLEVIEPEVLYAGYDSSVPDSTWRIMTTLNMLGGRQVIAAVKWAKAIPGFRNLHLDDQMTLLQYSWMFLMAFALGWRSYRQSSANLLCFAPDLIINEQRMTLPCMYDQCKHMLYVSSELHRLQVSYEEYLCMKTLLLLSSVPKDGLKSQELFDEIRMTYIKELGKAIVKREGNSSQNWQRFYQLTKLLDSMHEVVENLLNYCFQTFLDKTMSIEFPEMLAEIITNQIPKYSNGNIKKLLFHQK
Sequence of Estrogen-related receptor gamma (Homo sapiens) (P62508 whole entry, looked up, the tested form may be a part): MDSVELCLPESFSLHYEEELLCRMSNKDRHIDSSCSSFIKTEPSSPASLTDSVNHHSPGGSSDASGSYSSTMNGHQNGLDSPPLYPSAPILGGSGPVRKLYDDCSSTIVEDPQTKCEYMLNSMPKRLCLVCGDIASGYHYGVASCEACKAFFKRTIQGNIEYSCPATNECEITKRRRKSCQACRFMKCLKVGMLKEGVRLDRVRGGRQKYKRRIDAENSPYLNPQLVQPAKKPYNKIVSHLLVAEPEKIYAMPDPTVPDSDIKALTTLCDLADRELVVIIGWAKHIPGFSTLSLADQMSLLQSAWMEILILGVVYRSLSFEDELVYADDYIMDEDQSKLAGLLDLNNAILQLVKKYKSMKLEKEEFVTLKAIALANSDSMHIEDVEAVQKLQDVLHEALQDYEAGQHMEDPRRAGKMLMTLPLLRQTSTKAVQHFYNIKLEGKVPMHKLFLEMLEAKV
Sequence of Oxysterols receptor LXR-alpha (Homo sapiens) (Q13133 whole entry, looked up, the tested form may be a part): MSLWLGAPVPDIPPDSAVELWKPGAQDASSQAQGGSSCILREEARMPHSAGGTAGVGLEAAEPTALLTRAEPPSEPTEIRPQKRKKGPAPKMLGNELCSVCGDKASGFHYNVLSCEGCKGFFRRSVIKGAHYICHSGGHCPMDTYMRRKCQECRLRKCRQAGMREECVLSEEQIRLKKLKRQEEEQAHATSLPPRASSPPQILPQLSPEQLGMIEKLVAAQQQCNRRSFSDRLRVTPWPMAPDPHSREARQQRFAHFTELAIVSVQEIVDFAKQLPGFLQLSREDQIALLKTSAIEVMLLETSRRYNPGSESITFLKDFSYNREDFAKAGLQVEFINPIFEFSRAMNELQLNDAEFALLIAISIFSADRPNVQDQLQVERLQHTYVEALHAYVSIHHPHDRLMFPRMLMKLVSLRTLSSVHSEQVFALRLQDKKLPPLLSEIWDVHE
Sequence of Steroid hormone receptor ERR1 (Homo sapiens) (P11474 whole entry, looked up, the tested form may be a part): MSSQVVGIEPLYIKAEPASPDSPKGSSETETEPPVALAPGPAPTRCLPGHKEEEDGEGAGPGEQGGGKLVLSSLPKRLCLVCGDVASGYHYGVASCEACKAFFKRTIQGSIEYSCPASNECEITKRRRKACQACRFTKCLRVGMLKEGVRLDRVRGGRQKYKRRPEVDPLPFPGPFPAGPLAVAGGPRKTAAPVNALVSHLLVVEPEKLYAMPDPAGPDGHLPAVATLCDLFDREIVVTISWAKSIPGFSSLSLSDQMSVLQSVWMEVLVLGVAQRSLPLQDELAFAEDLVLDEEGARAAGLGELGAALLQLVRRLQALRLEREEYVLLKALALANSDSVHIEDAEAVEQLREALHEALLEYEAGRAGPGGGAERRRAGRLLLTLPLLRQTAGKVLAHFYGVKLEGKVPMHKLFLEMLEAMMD

For `Nc1ccc(Cl)c([N+](=O)[O-])c1`, the molecule was called inactive in experiment [1], in experiment [2], in experiment [3], in [4], in experiment [5] and in [6]. Moreover, the molecule was classed as inactive in experiment [7], in experiment [8], in experiment [9], in experiment [10], in experiment [11] and in experiment [12].

Regarding `COC(=O)c1ccc([N+](=O)[O-])cc1`, the molecule was classed as inactive in [1], in experiment [2], in [3], in experiment [5], in [13] and in experiment [6]. Further, the molecule was classed as inactive in experiment [7], in [8], in [14], in experiment [9], in [10] and in experiment [11]. Further, the call in experiment [12] was inactive.

Regarding `c1ccc2cc(Nc3ccc(Nc4ccc5ccccc5c4)cc3)ccc2c1`, the molecule was classed as inactive in [1], in experiment [2], in experiment [15], in experiment [16], in experiment [3] and in [4]. Besides, the result in [5], in [13], in experiment [6], in experiment [17], in experiment [8] and in experiment [9] was inactive. Besides, the outcome in [10], in [11] and in experiment [12] was inactive.

Regarding `CCCCC(CC)(CO)CO`, the molecule was called inactive in [1], in experiment [2], in [15], in [3], in experiment [4] and in experiment [5]. The molecule was called inactive in experiment [10], in experiment [11] and in experiment [12].

Regarding `CC(C)CCOC(=O)c1ccccc1`, the molecule was called inactive in experiment [1], in experiment [2], in experiment [3], in experiment [4], in experiment [5] and in experiment [14]. The molecule was classed as inactive in [10], in experiment [11] and in experiment [12].

In general, AC50 refers to the concentration giving half of the maximal activity seen. As for `CCCCCCCCCCCCN1CCCCCC1=O`, the call in experiment [1], in [2], in [6], in [18], in experiment [17] and in experiment [19] was inactive. Besides, the outcome in [7], in experiment [8], in experiment [10], in [11] and in [12] was inactive. In addition, the concentration at half-maximal activity (AC50) in experiment [3] is 14.5 µM (active).

`Nc1ccc(N)c2c1C(=O)c1ccccc1C2=O`: the molecule was called inactive in [1], in experiment [15], in [16], in experiment [4], in experiment [13] and in experiment [6]. The molecule was called inactive in experiment [18], in experiment [7], in [14], in experiment [9], in experiment [10] and in experiment [11]. Moreover, the outcome in experiment [12] was inactive. Further, the concentration at half-maximal activity (AC50) was 6.59 µM (active) in experiment [2] and 2.57 µM (active) in experiment [3].

Consider `CCOc1ccc(NC(=O)CC(C)O)cc1` (configuration not stated), for which the molecule was classed as inactive in experiment [1], in experiment [4], in experiment [7], in [9], in experiment [10] and in experiment [11]. Moreover, in [12], the molecule was classed as inactive.
